# Laboratory results taken from PubChem BioAssay.
# “And” between values parts separate entries of the source, which are not always exact repeats. Identical values can stand only once. The source made the active and inactive calls.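 The calls were made as follows, unless noted: active = normalized viability below 100% at a tested concentration; inactive = the rest.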
# Tests used:
# [1] = stimulators of nuclear beta-catenin in C2C12, primary screen, imaging, WNT3A-conditioned medium, mouse C2C12, NPC library (AID 1117326; in the data active = nuclear beta-catenin stimulation mostly above about 4.2%, no sharp cut-off; inactive = mostly below about 10%); settings: stronger effect = higher value
# [2] = stimulators of insulin release from INS-1E, primary screen, cell-based, 5 mM glucose, NPC library (AID 1117329;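 active = compound raises insulin release from rat beta cells at 5 mM glucose, no numeric limit stated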); settings: rat INS-1E insulin secretion, at 10 µM, stronger effect = higher value
# [3] = growth inhibition of GSK3B-pretreated HCT116 cells – cell-based, CellTiter-Glo, 0.2 to 20 µM (AID 1117336;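 active = compounds lowering colon cancer cell viability after pretreatment blocking the GSK3B kinase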); settings: HCT116 viability after GSK3B inhibitor, at 20 µM, stronger effect = higher value
# [4] = inhibition of endothelial tube formation, primary screen, imaging, VEGF stimulated, CD31 staining, tube area, NPC library (AID 1117340;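 active = compound that reduces growth-factor-driven endothelial tube area in a mixed cell culture, no cutoff stated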); settings: VEGF-stimulated ADSC/ECFC co-culture, at 10 µM, stronger effect = higher value
# [5] = glucagon-like peptide 1 release enhancers, primary assay, NCI-H716 cell line, NPC library (AID 1117341;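 active = compound raises GLP1 secretion from the human gut endocrine cells, with no numeric limit stated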); settings: NCI-H716 cells, at 10 µM, stronger effect = higher value
# [6] = HCT116 colon cancer cell growth inhibition, primary screen, CellTiter-Glo luminescence, NPC library (AID 1117342;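 active = compounds that lower survival of HCT116 colon cancer cells in the luminescence readout, no numeric limit stated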); settings: at 20 µM (top of the series)
# [7] = CellTiter-Glo luminescent readout of SW480 viability loss, NPC library primary (AID 1117343;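 active = compounds that lower viability of the colon cancer cells in the luminescence readout, with no numeric limit stated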); settings: CellTiter-Glo luminescence; at 20 µM (top of the series) unless noted
# [8] = decreased DLD-1 cellular survival, CellTiter-Glo luminescent readout, NPC compound collection, primary HTS (AID 1117346;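 active = compounds that lower survival of DLD-1 colon cancer cells in the luminescence readout, no cutoff given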); settings: DLD-1 viability, CellTiter-Glo luminescence; at 20 µM (top of the series)
# [9] = differential killing of epithelial or mesenchymal cells, primary screen, imaging, PC-3E GFP, TEM4-18 mCherry, co-culture (AID 1345086;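 active = compounds killing one labelled cell type while sparing the other, by normalised counts and ratio limits, not self-fluorescent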;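 as to all read-outs here: cells exposed to compound for 72 h before imaging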;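 as to red/green cell ratio (normalised): normalised mesenchymal count divided by normalised epithelial count so high means epithelial killing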); settings: imaging cell counts, at 1 µM; for red/green cell ratio (normalised): actives lie on both sides, counts scaled to control wells, 1 = unselective
# [10] = sensitizers of A549 cells to miR-34 induction, primary screen, imaging, A549 dox-inducible miR-34, nuclei and caspase counts (AID 1347080;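 active = compounds whose cell count with miR-34 switched on is under 0.7 times the count with it off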); settings: A549 miR-34 inducible, Hoechst nuclei count, 48 h
# [11] = survival rescue of mitochondrial mutant cells in low glucose, primary screen, MELAS cybrids, Rieske KO mouse fibroblasts, CellTiter-Glo (AID 1508586;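 active = mean z-score across replicates of 1.96 or higher in either the MELAS or the Rieske mutant cell line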;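 also: z relative to plate mean and SD of compound and empty wells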)
# [12] = ovarian cancer cell viability with rucaparib, profiling panel, oncology-focused library, rucaparib conditional (AID 1508598); settings: patient-derived ovarian cancer cells, CellTiter-Glo viability, 144 h, stronger effect = lower value
# [13] = biological target: NAD(+) hydrolase SARM1 (Homo sapiens) (UniProt Q6SZW1); assay: SARM1 TIR NADase inhibitors, cell lysate, NAD-Glo luminescence (AID 1508614;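 active = compound whose remaining NAD level is above about 45 nM, limit read from the data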;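 also: higher remaining NAD means stronger inhibition of SARM1 NADase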); settings: SAM-TIR HEK293T lysate NADase, at 1 µM, stronger effect = higher value
# [14] = LFS_MB_P medulloblastoma growth inhibition, cell-based, chromothripsis tumors, cisplatin or BGB combos (AID 1671449; in the data active = inhibition above about 80%;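 also: cells exposed for 96 hours; 0% = vehicle DMSO and 100% = killing by high DMSO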); settings: LFS_MB_P medulloblastoma cells
# [15] = HDN33 neuroblastoma growth inhibition, cell-based, chromothripsis tumors, cisplatin or BGB combos (AID 1671450; in the data active = inhibition above about 80%;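 also: cells exposed to compound for four days; 0% = vehicle DMSO and 100% = cell killing by high DMSO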); settings: HDN33 neuroblastoma cells, stronger effect = higher value
# [16] = ICB984 medulloblastoma cell growth inhibition, synergistic combos for chromothripsis tumors, cisplatin or BGB combos (AID 1671451; call rule not given here;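 also: cells exposed for 96 hours before readout; 0% = vehicle DMSO and 100% = killing by high DMSO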); settings: ICB984 medulloblastoma cells, drug combinations, stronger effect = higher value
# [17] = HTB85 osteosarcoma cell growth inhibition, synergistic combos for chromothripsis tumors, BGB or cisplatin IC20 combos (AID 1671453; in the data active = inhibition above about 80%;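 also: cells exposed for 96 hours before readout; 0% = vehicle DMSO and 100% = high DMSO killing control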); settings: HTB85 osteosarcoma cells, drug combinations, stronger effect = higher value
# [18] = MDA-MB-436 breast carcinoma cell growth inhibition, synergistic combos for chromothripsis tumors, BGB or cisplatin combos (AID 1671458; call rule not given here;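 also: cells exposed for 96 hours; 0% = vehicle DMSO and 100% = killing by high DMSO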); settings: MDA-MB-436 breast carcinoma growth inhibition, drug combinations, stronger effect = higher value
# [19] = hESC survival regulators, cell-based (AID 493140; call rule not given here;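 also: cells exposed to compounds for four days before counting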); settings: human embryonic stem cell survival screen; stronger effect = higher value
# [20] = liver-stage malaria parasite growth inhibition, primary screen, cell-based, HepG2, luciferase luminescence, HepG2 viability (AID 624349; in the data active = parasite load remaining mostly below about 12%, no sharp cut-off; inactive = mostly above about 10%;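 also: 100% = mean of DMSO negative control wells on the same plate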); settings: P. berghei liver stage in HepG2, luciferase luminescence, concentration not given here; parasite load remaining: stronger effect = lower value; viability: measured here: HepG2 viability without parasites
# [21] = measured here: epithelial PC-3E GFP cell survival
# [22] = measured here: mesenchymal TEM4-18 mCherry cell survival
# [23] = stronger effect = lower value, cell number ratio, induced over uninduced
# [24] = measured here: relative caspase fold change +Dox/-Dox
# [25] = measured here: total cells with miR-34 induction, stronger effect = lower value
# [26] = measured here: total cells without miR-34 induction
# [27] = MELAS cybrid survival, CellTiter-Glo 48 h, stronger effect = higher value
# [28] = Rieske KO mouse fibroblast survival, CellTiter-Glo 72 h
# Sequence of NAD(+) hydrolase SARM1 (Homo sapiens) (Q6SZW1 whole entry, looked up): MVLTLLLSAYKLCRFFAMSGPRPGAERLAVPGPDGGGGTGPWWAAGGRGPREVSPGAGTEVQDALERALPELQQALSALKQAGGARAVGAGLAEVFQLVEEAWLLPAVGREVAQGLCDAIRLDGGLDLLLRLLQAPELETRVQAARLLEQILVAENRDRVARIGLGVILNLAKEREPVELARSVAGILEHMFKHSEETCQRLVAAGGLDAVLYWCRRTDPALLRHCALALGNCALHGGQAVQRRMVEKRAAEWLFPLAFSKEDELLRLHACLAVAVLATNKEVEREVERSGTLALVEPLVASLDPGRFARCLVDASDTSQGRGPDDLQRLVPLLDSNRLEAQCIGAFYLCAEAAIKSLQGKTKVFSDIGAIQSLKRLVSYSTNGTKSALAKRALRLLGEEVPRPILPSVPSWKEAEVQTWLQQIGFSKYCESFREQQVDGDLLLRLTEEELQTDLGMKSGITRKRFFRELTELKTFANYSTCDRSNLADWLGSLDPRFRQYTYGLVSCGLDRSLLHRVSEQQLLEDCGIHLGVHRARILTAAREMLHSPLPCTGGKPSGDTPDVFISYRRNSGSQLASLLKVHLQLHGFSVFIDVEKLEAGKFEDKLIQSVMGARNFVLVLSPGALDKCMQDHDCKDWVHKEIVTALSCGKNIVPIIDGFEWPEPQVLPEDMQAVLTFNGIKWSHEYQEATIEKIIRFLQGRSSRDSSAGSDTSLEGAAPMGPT
smiles,measurement,setting,value
O=C(CCCCCCC(=O)Nc1ccccc1)NO,nuclear beta-catenin stimulation,[1]; at 10 µM,7.6% (inactive)
same,nuclear beta-catenin stimulation,"[1]; stimulation, at 2 µM",7.1%
same,insulin secretion stimulation,[2],-1.2% (inactive)
same,viability decrease,[3],53.5% (active)
same,tube area decrease,[4],103% (active)
same,GLP1 secretion stimulation,[5],0.5% (inactive)
same,inhibition of viability,[6],108% (active)
same,viability decrease (inhibition),[7],110% (active)
same,viability decrease (inhibition),[8],58% (active)
same,red/green cell ratio (normalised),[9],1.29 (inactive)
same,normalised cell number,[9]; [21],0.33
same,normalised cell number,[9]; [22],0.42
same,fold change,[10]; [23],1.09 (inactive) and 1.01 (inactive) and 0.979 (inactive)
same,fold change,[10]; [24],0.756 and 1.04 and 1.07
same,cell count,[10]; [25],1690 and 5020 and 1390
same,cell count,[10]; [26],1540 and 4980 and 1420
same,z-score,[11]; [27],0.575 (inactive) and -2.2 (inactive)
same,z-score,[11]; [28],0.979 and -1.4
same,viability,"[12]; at 0.000305 µM, OCI-C5x cells, with rucaparib 10 µM, 100% = cells with rucaparib alone",108% (inactive)
same,viability,"[12]; at 0.000305 µM, OCI-C5x cells, without rucaparib",108% (inactive)
same,viability,"[12]; at 0.000305 µM, OCI-P5x cells, with rucaparib 20 µM, 100% = cells with rucaparib alone",87.7% (active)
same,viability,"[12]; at 0.000305 µM, OCI-P5x cells, without rucaparib",91.8% (active)
same,viability,"[12]; at 0.00122 µM, OCI-C5x cells, with rucaparib 10 µM, 100% = cells with rucaparib alone",112% (inactive)
same,viability,"[12]; at 0.00122 µM, OCI-C5x cells, without rucaparib",106% (inactive)
same,viability,"[12]; at 0.00122 µM, OCI-P5x cells, with rucaparib 20 µM, 100% = cells with rucaparib alone",83% (active)
same,viability,"[12]; at 0.00122 µM, OCI-P5x cells, without rucaparib",97.1% (active)
same,viability,"[12]; at 0.00488 µM, OCI-C5x cells, with rucaparib 10 µM, 100% = cells with rucaparib alone",113% (inactive)
same,viability,"[12]; at 0.00488 µM, OCI-C5x cells, without rucaparib",110% (inactive)
same,viability,"[12]; at 0.00488 µM, OCI-P5x cells, with rucaparib 20 µM, 100% = cells with rucaparib alone",109% (inactive)
same,viability,"[12]; at 0.00488 µM, OCI-P5x cells, without rucaparib",96.9% (active)
same,viability,"[12]; at 0.0195 µM, OCI-C5x cells, with rucaparib 10 µM, 100% = cells with rucaparib alone",111% (inactive)
same,viability,"[12]; at 0.0195 µM, OCI-C5x cells, without rucaparib",114% (inactive)
same,viability,"[12]; at 0.0195 µM, OCI-P5x cells, with rucaparib 20 µM, 100% = cells with rucaparib alone",112% (inactive)
same,viability,"[12]; at 0.0195 µM, OCI-P5x cells, without rucaparib",93.3% (active)
same,viability,"[12]; at 0.0781 µM, OCI-C5x cells, with rucaparib 10 µM, 100% = cells with rucaparib alone",110% (inactive)
same,viability,"[12]; at 0.0781 µM, OCI-C5x cells, without rucaparib",108% (inactive)
same,viability,"[12]; at 0.0781 µM, OCI-P5x cells, with rucaparib 20 µM, 100% = cells with rucaparib alone",96.2% (active)
same,viability,"[12]; at 0.0781 µM, OCI-P5x cells, without rucaparib",83% (active)
same,viability,"[12]; at 0.313 µM, OCI-C5x cells, with rucaparib 10 µM, 100% = cells with rucaparib alone",57.7% (active)
same,viability,"[12]; at 0.313 µM, OCI-C5x cells, without rucaparib",57.4% (active)
same,viability,"[12]; at 0.313 µM, OCI-P5x cells, with rucaparib 20 µM, 100% = cells with rucaparib alone",61.2% (active)
same,viability,"[12]; at 0.313 µM, OCI-P5x cells, without rucaparib",46.1% (active)
same,viability,"[12]; at 1.25 µM, OCI-C5x cells, with rucaparib 10 µM, 100% = cells with rucaparib alone",73.9% (active)
same,viability,"[12]; at 1.25 µM, OCI-C5x cells, without rucaparib",52.8% (active)
same,viability,"[12]; at 1.25 µM, OCI-P5x cells, with rucaparib 20 µM, 100% = cells with rucaparib alone",65.9% (active)
same,viability,"[12]; at 1.25 µM, OCI-P5x cells, without rucaparib",55.9% (active)
same,viability,"[12]; at 5 µM, OCI-C5x cells, with rucaparib 10 µM, 100% = cells with rucaparib alone",8.43% (active)
same,viability,"[12]; at 5 µM, OCI-C5x cells, without rucaparib",7.74% (active)
same,viability,"[12]; at 5 µM, OCI-P5x cells, with rucaparib 20 µM, 100% = cells with rucaparib alone",8.03% (active)
same,viability,"[12]; at 5 µM, OCI-P5x cells, without rucaparib",14.8% (active)
same,remaining NAD,[13],10 nM (inactive)
same,inhibition,"[14]; at 0.5 µM, stronger effect = higher value",76.8% (inactive)
same,inhibition,"[14]; measured here: combination with BGB IC20, at 0.005 µM",-24%
same,inhibition,"[14]; measured here: combination with BGB IC40, at 0.005 µM",-25.1%
same,inhibition,"[14]; measured here: combination with BGB IC40, at 0.05 µM",-21.7%
same,inhibition,"[14]; measured here: combination with cisplatin, at 0.5 µM, stronger effect = higher value",48.5%
same,inhibition,"[14]; measured here: combination with cisplatin, at 5 µM, stronger effect = higher value",107%
same,inhibition,"[15]; BGB combo, at 5 µM",92.3%
same,inhibition,[15]; at 0.5 µM,20.4% (inactive)
same,inhibition,"[15]; cisplatin combo, at 5 µM",98%
same,inhibition,"[15]; measured here: with BGB IC20 combination, at 0.5 µM",5.45%
same,inhibition,"[15]; measured here: with cisplatin IC20 combination, at 0.5 µM",18.5%
same,inhibition,"[15]; single agent, at 5 µM",96.3%
same,inhibition,"[16]; BGB IC20 combo, at 0.005 µM",-9.97%
same,inhibition,"[16]; BGB IC40 combo, at 0.005 µM",-34%
same,inhibition,"[16]; BGB IC40 combo, at 0.05 µM",71.5%
same,inhibition,[16]; at 0.5 µM,-21.1% (inactive)
same,inhibition,"[16]; cisplatin combo, at 0.05 µM",70.7%
same,inhibition,"[16]; cisplatin combo, at 0.5 µM",-19.8%
same,inhibition,"[16]; cisplatin combo, at 5 µM",-86.6%
same,inhibition,"[16]; measured here: 5 uM single agent, at 5 µM",-52.1%
same,inhibition,[17]; at 0.5 µM,1.09% (inactive)
same,inhibition,"[17]; measured here: with BGB IC20, at 0.5 µM",-18.4%
same,inhibition,"[17]; measured here: with BGB IC20, at 5 µM",80.9%
same,inhibition,"[17]; measured here: with cisplatin IC20, at 0.5 µM",21.1%
same,inhibition,"[17]; measured here: with cisplatin IC20, at 5 µM",89.9%
same,inhibition,"[17]; single agent, at 5 µM",87.5%
same,inhibition,[18]; at 0.5 µM,-18.9% (inactive)
same,inhibition,"[18]; measured here: BGB combination, at 0.5 µM",-38.5%
same,inhibition,"[18]; measured here: BGB combination, at 5 µM",32%
same,inhibition,"[18]; measured here: cisplatin combination, at 0.5 µM",-20.9%
same,inhibition,"[18]; measured here: cisplatin combination, at 5 µM",36.6%
CN(C/C=C/c1ccccc1)Cc1cccc2ccccc12,survival,[19],21.7 (inactive)
same,parasite load remaining,[20],71.6% (inactive)
same,viability,[20],71.3%
same,nuclear beta-catenin stimulation,[1]; at 10 µM,2.1% (inactive)
same,nuclear beta-catenin stimulation,"[1]; stimulation, at 2 µM",1.8%
same,insulin secretion stimulation,[2],14.3% (inactive)
same,viability decrease,[3],86.7% (active)
same,tube area decrease,[4],-3.5% (inactive)
same,GLP1 secretion stimulation,[5],0.7% (inactive)
same,inhibition of viability,[6],85.3% (active)
same,viability decrease (inhibition),[7],95.4% (active)
same,viability decrease (inhibition),[8],74.5% (active)
same,red/green cell ratio (normalised),[9],1.01 (inactive)
same,normalised cell number,[9]; [21],1.19
same,normalised cell number,[9]; [22],1.2
same,fold change,[10]; [23],0.954 (inactive)
same,fold change,[10]; [24],0.94
same,cell count,[10]; [25],8810
same,cell count,[10]; [26],9230
same,z-score,[11]; [27],-0.0397 (inactive)
same,z-score,[11]; [28],-0.28
same,remaining NAD,[13],10 nM (inactive)
